Source: PubChem (National Center for Advancing Translational Sciences (NCATS))
In the library only some 2.9% were active in any assay of this set; here they are far more common.
DRD3 antagonist: antagonists of human D3 dopamine receptor | P35462 | D3R cells, DiscoveRx beta-arrestin luminescence, antagonist mode; stronger effect = lower value | max response, negative = inhibition, % | 360,000 compounds, 2.5% hits; in the data active = max response below about -50%; inconclusive = no clear call, values can overlap the other calls
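Cells plated overnight at 1500 cells/well, then exposed to library compounds with dopamine controls for 90 minutes at 37 degrees C. DiscoveRx reagent added for 30–60 minutes at room temperature; luminescence read, quantitative HTS format.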
TRPML1 inh: human mucolipin-1 channel inhibition; TRPML1-inducible cells, Ca2+ dye fluorescence, FDSS; stronger effect = lower value; inhibition of EC80 agonist-evoked calcium signal; activity change, negative = inhibition, % (concentration not given with the values); 390,000 compounds, 0.02% hits; AID 624415; in the data active = activity change below about -50%; inconclusive = between about -30% and that limit;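 note: stimulus is agonist 54-4 at its EC80 concentration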
Target sequence (Q9GZU1 whole entry, looked up): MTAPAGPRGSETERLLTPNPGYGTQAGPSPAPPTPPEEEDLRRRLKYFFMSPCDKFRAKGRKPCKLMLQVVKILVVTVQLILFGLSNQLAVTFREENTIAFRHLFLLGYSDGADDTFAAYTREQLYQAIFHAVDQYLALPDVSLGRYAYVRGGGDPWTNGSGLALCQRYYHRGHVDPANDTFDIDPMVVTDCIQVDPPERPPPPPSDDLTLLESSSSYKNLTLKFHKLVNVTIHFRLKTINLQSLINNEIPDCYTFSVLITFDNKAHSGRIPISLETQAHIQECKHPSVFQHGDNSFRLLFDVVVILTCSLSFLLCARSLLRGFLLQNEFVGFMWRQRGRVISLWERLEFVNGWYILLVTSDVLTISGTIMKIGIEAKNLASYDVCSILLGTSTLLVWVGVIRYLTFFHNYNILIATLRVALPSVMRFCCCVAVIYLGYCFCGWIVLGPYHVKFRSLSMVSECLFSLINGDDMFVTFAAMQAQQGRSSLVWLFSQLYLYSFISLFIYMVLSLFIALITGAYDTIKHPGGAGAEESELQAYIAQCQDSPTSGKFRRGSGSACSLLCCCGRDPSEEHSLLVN
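Calcium fluorescence in TRPML1-DL cells induced overnight with Tet: a 110 s read after compound pin addition, then a 110 s antagonist read after challenge with 54-4 at 4 uM final (EC80).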
D3 ag: activates the human D3 dopamine receptor. P35462. D3R DiscoveRx beta-arrestin cells, luminescence, 90 min. max activation, %. 410,000 compounds, 0.58% hits. AID 652048; in the data active = max activation above about 30%
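Agonist mode: compounds and dopamine controls were applied to plated cells for 90 min at 37 degrees C after an overnight attachment at 1500 cells/well. Luminescent read-out followed 30 - 60 minutes at room temperature with DiscoveRx detection reagent.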
TRPML1 ag: human mucolipin-1 channel agonism; TRPML1-expressing cells, Ca2+ dye fluorescence, FDSS; activation, % (concentration not given with the values); 410,000 compounds, 0.12% hits; AID 624414; in the data active = activation above about 50%; inconclusive = mostly about 30% to 49%
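TRPML1-DL cells, Tet-induced overnight (~16 h, 37 degrees C), loaded 45-90 min at room temperature with Ca8 no-wash calcium dye plus quencher. FDSS fluorescence: 10 s baseline, compound pin-transfer, 110 s agonist read, then EC80 54-4 (4uM final) and 110 s antagonist read.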
Of the large screens only hits and unclear results are named; the others gave an inactive call; ! = a repeat was not active.

COc1ccc(OC)c(NC(=O)Nc2cccc(OCc3cc(=O)n4cc(C)ccc4n3)c2)c1	none (no result: DRD3 antagonist)
CN1CCN(c2oc(-c3ccccc3)nc2S(=O)(=O)c2ccc(Br)cc2)CC1	DRD3 antagonist -67
Cc1cc(CC(C)CC(C)(C)C)n(O)c(=O)c1 (configuration not stated) (tested in a mixture with another compound)	none (no result: DRD3 antagonist, TRPML1 inh, TRPML1 ag)
CC1CCc2cc(F)cc3c2N1C(=O)C(C(=O)Nc1cnccn1)C3=O (configuration not stated)	none (no result: DRD3 antagonist, TRPML1 inh, D3 ag)
CC1Nc2ncnc(N3CCN(c4ccccc4)CC3)c2N(Cc2ccccc2)C1=O (configuration not stated)	DRD3 antagonist -110
COc1ccc(CN2CCN(Cc3c[nH]c4ccccc34)CC2)cc1OC	DRD3 antagonist -52
OC(CSc1ccccc1Cl)CN1CCN(c2ccc(F)cc2)CC1 (configuration not stated)	DRD3 antagonist -81
CN1CC[C@H](CN2c3ccccc3Sc3ccccc32)C1	none (no result: DRD3 antagonist, TRPML1 inh, D3 ag)
Cc1ccc(Oc2nc3c(c(=O)n(Cc4ccccc4Cl)c(=O)n3C)n2C)cc1C	none (no result: DRD3 antagonist)
COCCNC(=O)/C(C#N)=C/c1c(N2CCN(c3cccc(Cl)c3)CC2)nc2c(C)cccn2c1=O	none
Cc1cccc(Nc2nc(N)c([N+](=O)[O-])c(N3CCCC(C)C3)n2)c1 (configuration not stated)	none
Cc1ccc(C)c(N2CCN(CC3CC=CCC3)CC2)c1 (configuration not stated)	DRD3 antagonist -73
CCN(c1ccccc1)S(=O)(=O)c1cccc(C(=O)NCC(c2ccc(OC)cc2)N2CCCCC2)c1 (configuration not stated)	DRD3 antagonist -122
CCN1CCCC1CNC(=O)c1cc(NC(C)=O)c(N(C)C)cc1OC (configuration not stated)	DRD3 antagonist -88
CN(CCCNC(=O)CCCOc1cc(=O)n(C)c2ccccc12)Cc1ccccc1	none
Cc1cccc(-c2cc(=O)c(C(=O)O)cn2-c2ccc(F)cc2F)c1	DRD3 antagonist -79
O=C(COC(=O)CNC(=O)C1CCCCC1)NC1CCCC1	none (no result: DRD3 antagonist, TRPML1 inh, D3 ag)
Cc1ccc(-c2nn(-c3ccccc3)cc2/C=N/NC(=O)c2ccc(Br)o2)cc1	D3 ag 39
Cc1ccccc1N(C)S(=O)(=O)c1ccc2[nH]cc(C(=O)NCC3CCCO3)c(=O)c2c1 (configuration not stated)	DRD3 antagonist -69.3
Cn1c(C(c2cc3ccccc3n2C)c2cc3ccccc3n2C)cc2ccccc21	none (no result: DRD3 antagonist, TRPML1 inh, D3 ag)
Cc1cc(C)c2c(=O)cc(C(=O)Nc3sc4c(c3C(=O)NCc3ccccc3)CCCC4)oc2c1	none (no result: DRD3 antagonist)
Cc1cccc(C)c1N1CCN(C(c2cc3ccccc3o2)c2nnnn2C(C)(C)C)CC1 (configuration not stated)	TRPML1 ag 54 (no result: TRPML1 inh)
CC(C)(C)C1CCc2c(sc(NC(=O)c3cc4ccccc4c(=O)o3)c2C(N)=O)C1 (configuration not stated)	none (no result: DRD3 antagonist)
CCCCNC(=O)C1c2ccccc2OCC(=O)N1Cc1ccccn1 (configuration not stated)	DRD3 antagonist inconclusive (no result: TRPML1 inh)
C=C[C@@]1(C)CC(=O)[C@]2(O)[C@@]3(C)[C@@H](O)CCC(C)(C)[C@@H]3[C@H](O)[C@H](OC(C)=O)[C@@]2(C)O1	D3 ag 35.7!
O=C(COC(=O)C1CC2C=CC1C2)Nc1cccc(S(=O)(=O)N2CCCCCC2)c1 (configuration not stated)	none
CC1=Nc2cc(Cl)ccc2Oc2ccccc21	none
O=C(CNC(=O)c1ccc(Cl)cc1)NC1CCCCC1	DRD3 antagonist -58.7
COCCN1C[C@@H](CO)O[C@@H](n2cnc3c(N4CCCC4)ncnc32)C1	D3 ag 87 (no result: TRPML1 inh)
COc1cc(C(=O)N(CCc2ccccc2)C2=CC3CCC(C2)N3C)cc(OC)c1OC (configuration not stated)	none
COc1ccc(C(CNC(=O)c2ccc(OC)c(S(=O)(=O)N3CCCC3)c2)N2CCCC2)cc1 (configuration not stated)	DRD3 antagonist -83
CCOC(=O)C(C)Sc1nc(-c2ccccn2)ncc1OC (configuration not stated)	none
Cc1cc(O)c(C(=O)/C=C/c2ccc(Cl)cc2)c(=O)o1	none
COc1ccc(COCC(O)CN2CCCCC2)cc1OC (configuration not stated)	none
CCOc1cc(CNC(=O)Cn2ncn3c(cc4cc(F)ccc43)c2=O)cc(OCC)c1OCC	none (no result: DRD3 antagonist)
COc1cccc(Cn2c(=O)n(Cc3ccco3)c(=O)c3oc4ccccc4c32)c1	none (no result: DRD3 antagonist)
CCOCCn1c(=O)c2c(nc3n2CCCN3CCc2ccccc2)n(C)c1=O	none
COc1cccc(-c2cccc3c2NC(=O)C3(C)Cc2cccc(F)c2)c1 (configuration not stated)	DRD3 antagonist -70 (no result: TRPML1 inh)
CCN(CC1CCCN(CCc2cccc(F)c2)C1)C(=O)c1ccc(CSC)o1 (configuration not stated)	none
CN(C)c1ccc(/C=C(\C#N)C(=O)c2ccccc2)cc1	TRPML1 inh inconclusive, TRPML1 ag 72
COc1cccc(C(C)(O)c2nc(-c3ccccc3C)cs2)c1 (configuration not stated)	none (no result: TRPML1 inh)
C=CCn1c(N)c(C(=O)N2CCN(C)CC2)sc1=S	DRD3 antagonist -54
CCCN(CCO)Cc1ccc(Cl)c(Cl)c1	DRD3 antagonist -59
COc1cc(S(=O)(=O)N2CCC(C(N)=O)CC2)c(C)cc1C	DRD3 antagonist -104
COc1cccc(-n2cc(C(=O)Nc3ccccc3C(N)=O)c3ccccc3c2=O)c1	none (no result: DRD3 antagonist)
CCCN1CCN(C(=O)c2ccc3[nH]c(C)c(C)c3c2)CC1	DRD3 antagonist -87
COc1ccccc1CNc1ccc(-c2nc(C)no2)cc1[N+](=O)[O-]	none (no result: DRD3 antagonist)
Cc1[nH]c2ccc(C(=O)NCCCN3CCCCC3)cc2c1C	DRD3 antagonist inconclusive
CC(=O)N1N=C(c2cccs2)CC1c1cccc([N+](=O)[O-])c1 (configuration not stated)	DRD3 antagonist -60
COc1ccc(C[C@H]2CN3C(=NC[C@@H]3C(C)C)N2C[C@H](C)NC(=O)c2ccc(C)c(Br)c2)cc1	DRD3 antagonist -75.6
COc1ccc(-c2csc(NCCn3c(C)nc4cc(C(F)(F)F)ccc43)n2)cc1	D3 ag 37
Cc1ccc(C)c(NC(=O)c2nc(S(C)(=O)=O)ncc2N(Cc2ccc(C(C)(C)C)cc2)Cc2ccco2)c1	none (no result: DRD3 antagonist)
Cc1cc(C)n(CC(=O)N/N=C/c2cc(Br)cc([N+](=O)[O-])c2O)n1	DRD3 antagonist -66
Cc1ccc(Nc2c3c(nc4nncn24)CCC3)cc1C	none (no result: DRD3 antagonist)
COc1ccccc1NC(=O)c1sc(-c2ccc(Cl)cc2)cc1N	none (no result: DRD3 antagonist)
Cc1ccc(OCC(=O)Nc2oc(-c3ccccc3)c(-c3ccccc3)c2C#N)cc1	none
O=C(COc1ccc(Cl)cc1)N/N=C/CCc1ccccc1	DRD3 antagonist -60.0
O=C(NCc1ccccc1)C1c2ccccc2OCC(=O)N1Cc1cccnc1 (configuration not stated)	DRD3 antagonist -61 (no result: TRPML1 inh)
CC(C)CN(c1ccccc1)S(=O)(=O)c1nnc(NC(=O)c2ccco2)s1	DRD3 antagonist -86
CC(C)(C)n1nnnc1C(c1ccccc1)N1CCN(c2ccccc2)CC1 (configuration not stated)	none (no result: TRPML1 inh)
Cc1cccc(CS(=O)(=O)c2nnc([C@H](Cc3ccccc3)NC(=O)OC(C)(C)C)o2)c1	DRD3 antagonist -77
CC1=C(C(=O)Nc2ccccc2)C(c2cc(Br)ccc2F)n2ncc(C(=O)Nc3ccccc3)c2N1 (configuration not stated)	none (no result: DRD3 antagonist)
